Bioassay records as filed in PubChem.
hgDAF12 agonist = H. glycines DAF-12 receptor agonists, primary screen, cell-based, luminescence, HEK293, GAL4 fusion, UAS-luciferase; activation, % at 6.8 µM; Nuclear hormone receptor DAF-12 (Heterodera glycines), GAL4 fusion; HEK293 GAL4-hgDAF12 UAS-luciferase reporter, agonist luminescence; normalized to butyrate control; AID 687014, 2013; 370,000 compounds, 1.8% hits;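 active = activation above a cutoff set at the mean of all screened compounds plus 3 SD, cut at about 10% in these data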
AHR activator = AHR activators, primary screen, cell-based, luminescence, luciferase reporter, human | 320,000 compounds, 2.5% hits | AID 2796, 2010 | AHR-responsive luciferase reporter cells | Aryl hydrocarbon receptor (Homo sapiens), P35869 | activation, % at 5 µM; in the data active = activation above about 47%
Target sequence (P35869 whole entry, looked up): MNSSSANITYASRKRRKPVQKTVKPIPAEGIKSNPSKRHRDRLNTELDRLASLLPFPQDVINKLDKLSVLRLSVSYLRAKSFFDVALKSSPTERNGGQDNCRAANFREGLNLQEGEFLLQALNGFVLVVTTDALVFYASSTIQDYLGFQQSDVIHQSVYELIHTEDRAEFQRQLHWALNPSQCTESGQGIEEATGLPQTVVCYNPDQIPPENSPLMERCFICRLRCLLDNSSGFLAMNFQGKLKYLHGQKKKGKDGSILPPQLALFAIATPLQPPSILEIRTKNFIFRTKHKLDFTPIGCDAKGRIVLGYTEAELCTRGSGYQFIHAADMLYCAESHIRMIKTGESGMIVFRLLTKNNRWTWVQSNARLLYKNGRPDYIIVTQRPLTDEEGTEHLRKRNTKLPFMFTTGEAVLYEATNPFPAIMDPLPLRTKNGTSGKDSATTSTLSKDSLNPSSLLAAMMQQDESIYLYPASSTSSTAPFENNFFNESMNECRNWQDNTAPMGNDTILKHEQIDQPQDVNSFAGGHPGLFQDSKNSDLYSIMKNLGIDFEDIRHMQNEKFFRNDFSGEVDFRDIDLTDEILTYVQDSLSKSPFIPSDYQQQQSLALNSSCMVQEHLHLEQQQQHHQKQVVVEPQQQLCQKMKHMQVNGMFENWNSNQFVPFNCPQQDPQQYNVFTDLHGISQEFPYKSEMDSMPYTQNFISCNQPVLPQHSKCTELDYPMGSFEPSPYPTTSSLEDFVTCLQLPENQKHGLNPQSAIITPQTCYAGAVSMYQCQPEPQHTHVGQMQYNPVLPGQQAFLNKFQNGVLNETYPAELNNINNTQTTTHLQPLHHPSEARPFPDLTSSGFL
DAX1 inh-1 = DAX1 (NR0B1) inhibitors, primary screen, cell-based, HEK293, Gal4-DAX1, luciferase luminescence; Nuclear receptor subfamily 0 group B member 1 (Homo sapiens), P51843; 340,000 compounds, 0.99% hits; HEK293 Gal4-DAX1 luciferase reporter; inhibition, % at 6.75 µM;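 active = inhibition above the mean over all tested compounds plus 3 SD, cut at about 4.2% in these data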;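 also: inhibition shows as a rise in luminescence from relieved DAX1 repression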
ssDAF-12 act = S. stercoralis DAF-12 nuclear receptor activators, primary screen, cell-based, luminescence, HEK293, GRIP1 co-expression, lit1-tk-luc. activation, % at 6.8 µM. 370,000 compounds, 1% hits. HEK293 ssDAF-12/GRIP1 lit1-tk-luc reporter; % of 3 µM dafachronic acid response;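 active = activation above the mean over all tested compounds plus 3 SD, cut at about 0.9% in these data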
DAX1 inh-2 = DAX1 (NR0B1) inhibitors on StAR promoter, primary screen, cell-based, luminescence, SF-1 (NR5A1), full-length DAX-1 | HEK293T StAR-luciferase reporter, SF-1/DAX-1 repression relief | inhibition, % at 6.8 µM | 370,000 compounds, 1.1% hits;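 active = inhibition above the mean over all tested compounds plus 3 SD, cut at about 3.6% in these data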;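 also: higher inhibition means more luminescence from relief of DAX-1 repression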
hcDAF12 agonist = H. contortus DAF-12 nuclear receptor activators, primary screen, cell-based, luminescence, HEK293, lit1-tk-luc reporter | activation, % at 6.8 µM | HEK293 hcDAF-12 lit1-tk-luc reporter; 0% DMSO, 100% Δ7-dafachronic acid | 370,000 compounds, 1.4% hits;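 active = activation above the mean of all tested compounds plus 3 SD, cut at about 5.5% in these data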
Of the large screens only hits and unclear results are named; the others gave an inactive call; ! = not confirmed by another sample. Compounds with a hit are over-represented: about 5.7% of the library has one in this group of screens.

COc1ccc(C(=O)/C=C/c2cn(CC(O)CN3CCN(C)CC3)c3ccccc23)cc1OC (configuration not stated)	DAX1 inh-1 5.0
COCCCNC1=C(Cl)C(=O)c2ccccc2C1=O	none
Cc1nc(Nc2ccc3c(c2)OCO3)c2oc3ccccc3c2n1	AHR activator 65
COc1cccc(CC(=O)Nc2ccc(N3CCOCC3)c(S(=O)(=O)Nc3ccccc3OC)c2)c1	none (no result: AHR activator)
COCCCNc1c2c3c(cccc3[nH]c1=O)C(=O)c1ccccc1-2	AHR activator 70
COc1nc(-c2ccc(Cl)cc2)ccc1-c1noc(-c2ccco2)n1	none
CN(Cc1nc2ccccc2c(=O)[nH]1)C(=O)c1cccc(S(=O)(=O)N2CCCC2)c1	DAX1 inh-2 3.7
Cn1cc(/C=C/c2cc[n+](C)cc2)c2cc(Cl)ccc21	AHR activator 47
CC1(C(=O)NS(=O)(=O)C2CC2)CCCN(C(=O)Cc2ccc(F)cc2)C1 (configuration not stated)	none (no result: AHR activator, DAX1 inh-1)
O=[N+]([O-])c1ccccc1S(=O)(=O)Nc1cccc(-c2ccc(N3CCCC3)nn2)c1	none
CCC(=O)Nc1nc(C)c(-c2csc(Nc3ccc(C(=O)O)cc3)n2)s1	none (no result: AHR activator)
CSc1ccccc1NC(=O)COC(=O)c1c[nH]c(=O)[nH]c1=O	DAX1 inh-1 5.5
Nc1c(Br)cc2c([nH]c(=O)c3ccccc32)c1Br	ssDAF-12 act 2.4, hcDAF12 agonist 6.3 (no result: AHR activator)
Cn1nc(-c2ccc(Cl)cc2)cc1NC(=O)CCCC(=O)O	none (no result: DAX1 inh-1)
CCn1c(=O)c(C(=O)Nc2ccccc2C)c(O)c2ccccc21	ssDAF-12 act 1.4
O=c1oc(-c2cc3ccccc3o2)nc2sc3c(c12)CCCC3	ssDAF-12 act 4.2
O=C(CCNC(=O)c1ccccc1Cl)Nc1ccc(Br)c(C(F)(F)F)c1	ssDAF-12 act 19
CC(=O)c1ccc(C2CC(OCCF)=CC(=O)O2)cc1 (configuration not stated)	none (no result: AHR activator, DAX1 inh-1)
Cc1c(C(=O)Nc2ccc(S(=O)(=O)Nc3ncccn3)cc2)oc2ccccc12	none
O=c1c2c3c(sc2nc2n1CCCCC2)C(O)CCC3 (configuration not stated)	hgDAF12 agonist 11
COc1cc(OC)cc(C(=O)Oc2ccc(/C=N/Nc3nc4ccccc4s3)cc2OC)c1	AHR activator 72.0
COc1ccccc1C(=O)Nc1cccc2cccnc12	AHR activator 78
O=C(O)CSc1nc2c(c(C(F)(F)F)n1)CCCC2	DAX1 inh-1 5.1!
COCCn1ccc2c(OCC(=O)NCc3ccc(C)cc3)cccc2c1=O	none
Cc1ccccc1N1CC(O)(c2cccs2)[N+]2=C1CCCC2 (configuration not stated)	ssDAF-12 act 1.8
C[C@@H]1CN([C@@H](C)CO)C(=O)CCCn2nncc2CO[C@H]1CN(C)C(=O)C1CC1	none (no result: AHR activator)
CCOC(=O)C(=O)N=Nc1c(O)n(C)c2ccccc12	none
CCOc1ncccc1C(=O)Nc1ccc(F)c(F)c1	AHR activator 59.8
O=C(Nc1ccc(Cl)cn1)c1ccccc1[N+](=O)[O-]	none
COC(=O)c1ccc(-c2ccc(F)cc2)nc1C	hgDAF12 agonist 12
O=S(=O)(N/N=C\c1ccc2c(c1)OCO2)c1ccc(Cl)cc1	none
CCCOc1ccc(S(=O)(=O)Nc2ccccn2)c2ccccc12	none
CC(=O)c1cccc(NC(=O)C2CCN(C(=O)c3ccc([N+](=O)[O-])cc3)CC2)c1	ssDAF-12 act 2.3
CCOC(=O)N[C@H](C(=O)N1CCC[C@H]1C(=O)NC1CCCC1)C1CCCCC1	none (no result: AHR activator, DAX1 inh-1)
COc1cccc(CNC(=O)c2cc3c(c(-c4cccc(-c5cccc(C#N)c5)c4)n2)[C@H](CCO)N(S(=O)C(C)(C)C)C3)c1 (some centres not stated)	none (no result: AHR activator, DAX1 inh-1)
CC(=O)N(/C=C1\SC(=S)N(c2ccccc2)C1=O)c1ccccc1	ssDAF-12 act 1.9
O=C(O)c1ccccc1-c1ccccc1C(=O)Nc1ccc(-c2nc3cc(Cl)ccc3o2)cc1	none
CCOc1ccc(NC(=O)C(c2ccccn2)N(C(=O)CCl)c2ccc(OC)cc2)cc1 (configuration not stated)	hgDAF12 agonist 10.7, ssDAF-12 act 2.4, hcDAF12 agonist 10.1
COc1ccc(NC(C)=O)cc1NC(=O)c1ccc2ccccc2c1	AHR activator 73.6
CCOC(=O)C(C)Sc1nc2c([nH]c3ccccc32)c(=O)n1C (configuration not stated)	none
O=C(Nc1ccc(N2CCOCC2)cc1)c1ccc(Cl)nc1	AHR activator 73.1 (no result: hgDAF12 agonist, ssDAF-12 act, DAX1 inh-2, hcDAF12 agonist)
Cc1cc(NC(=O)CSCC(=O)Nc2nc3ccccc3[nH]2)no1	hcDAF12 agonist 5.8
O=C1Nc2ccccc2S/C1=C\C(=O)N1CCCC1	AHR activator 63.5 (no result: hgDAF12 agonist, DAX1 inh-1, ssDAF-12 act, DAX1 inh-2, hcDAF12 agonist)
Cc1nc2ccccc2c2oc(C(=O)NC3CC3)cc12	AHR activator 65.0
COc1cccc(NC(=O)CSc2nnc(-c3ccc(C)cc3)o2)c1	hgDAF12 agonist 11, DAX1 inh-1 6.1, DAX1 inh-2 6.5
COCCN1Cc2cc(C(=O)OC)c3c(c2C1=O)c1cc(F)ccc1n3C(=O)c1ccccc1	none (no result: AHR activator, DAX1 inh-1)
Cc1ccc(N2NC(C)(c3cccs3)NC2=S)cc1 (configuration not stated)	AHR activator 52.4, DAX1 inh-1 4.3
O=C(O)c1ccc(Oc2nc3ccccc3s2)cc1	ssDAF-12 act 1.2 (no result: AHR activator)
COc1ccc(-c2ccc3c(=O)cc(-c4ccsc4)oc3c2)cn1	none
CC(NC(=O)c1ccccc1)C(=O)OCC(=O)c1ccc(Br)cc1 (configuration not stated)	none
C(=C\c1ccccc1)/C=N/N1CCN(c2ccccn2)CC1	hgDAF12 agonist 11
Cc1ccc(N(C(=O)Cn2nnc(-c3ccc(C)o3)n2)C(C(=O)NC2CCCC2)c2ccncc2)cc1 (configuration not stated)	none
O=C1c2ccccc2NC(c2cccs2)N1O (configuration not stated)	DAX1 inh-1 5.7, DAX1 inh-2 3.7 (no result: AHR activator)
O=C(Cc1ccccc1)NCCCc1ccccc1	none
O=c1cc(C=NNc2ccccc2)[nH]c(=O)[nH]1	DAX1 inh-1 4.9 (no result: AHR activator)
CCc1ccc(C(=O)C(C)OC(=O)c2nc3nc(C)cc(C)n3n2)cc1 (configuration not stated)	none
CCOc1ccccc1N(C(=O)Nc1cccc(Cl)c1)C1=NC(C)CS1 (configuration not stated)	DAX1 inh-1 4.5
CCN(CC)S(=O)(=O)c1ccc(C(=O)NC(=S)N2CCCCC2C)cc1 (configuration not stated)	none (no result: AHR activator)
O=C(Nc1ccc(F)c(Cl)c1)c1csc(COCCO)n1	none (no result: AHR activator, DAX1 inh-1)
